# Test results reported in the supplement of paper PMC6555819.
# Key:
# Assay in all cases: PBM binding z-score (relative to random genomic background probes); higher = stronger binding; sequences stand for … in GC…GCGATTGACAGCGTAGAATGAAGG
# [1] = system: PPARg:RXRa DBDmut IVT, anti-RXR (DBD mutation: RXRa K156A/R161A, NR concentration 270 nM, RXRa partner concentration 90 nM)
# Procedure, shortened: (§1)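 Ligand-free nuclear receptor dimers were applied to custom Agilent 4×180K protein-binding microarrays whose double-stranded probes carried direct-repeat seeds, single-nucleotide variants, half-site ablations and random human genomic background sequences in 34-nt variable regions. Incubation lasted 1 h. Binding z-scores were computed against the random background probes from regression-normalized fluorescence.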
# [2] = system: PPARg:RXRa IVT, anti-PPARg (NR concentration 270 nM, RXRa partner concentration 90 nM)
# Procedure, shortened: as §1
# [3] = system: PPARg DBDmut:RXRa IVT, anti-PPARg (DBD mutation: PPARg1 K132A/R137A, NR concentration 270 nM, RXRa partner concentration 90 nM)
# Procedure, shortened: as §1
# [4] = system: PPARg DBDmut IVT, anti-PPARg (DBD mutation: PPARg1 K132A/R137A, NR concentration 270 nM)
# Procedure, shortened: as §1
# [5] = system: PPARg homodimer (NR concentration 180 nM)
# Procedure, shortened: as §1
# [6] = system: PXR:RXRa (NR concentration 270 nM, RXRa partner concentration 90 nM)
# Procedure, shortened: as §1
# [7] = system: PXR homodimer (NR concentration 270 nM)
# Procedure, shortened: as §1
# [8] = system: RARa:RXR (NR concentration 270 nM, RXRa partner concentration 90 nM)
# Procedure, shortened: as §1
# [9] = system: RARa homodimer (NR concentration 270 nM)
# Procedure, shortened: as §1
# [10] = system: RARb:RXRa (NR concentration 270 nM, RXRa partner concentration 90 nM)
# Procedure, shortened: as §1
Sequence,PBM binding z-score [1],PBM binding z-score [2],PBM binding z-score [3],PBM binding z-score [4],PBM binding z-score [5],PBM binding z-score [6],PBM binding z-score [7],PBM binding z-score [8],PBM binding z-score [9],PBM binding z-score [10]
TGTAGTTGGTCACGGAGGTCACACACGACGGGTA,0.726,3.95,0.96,0.805,2.4,4.14,0.948,4.35,0.915,3.87
GCTAGCAGGCCATTTGGGTCACTCAGTGACGGGC,1.94,2.44,-0.601,-0.52,-0.213,0.3,-0.321,0.684,-0.725,1.44
CCTAGTTGGTCAAGTTCACACACGCTATAGGTAC,1.95,1.82,0.944,1.02,2.59,3.63,5.51,2.27,1.56,2.92
AGTCAAAGATCATCTAGGTAACGTAAGATATGCT,0.742,2.23,0.348,0.62,-0.382,-0.211,-0.246,0.277,0.136,0.0858
ATCTCTAGGTAGGACTCAGTTCAGTGAAGAACGC,0.406,0.852,0.763,1.31,0.939,0.751,1.95,0.353,1.12,0.407
CCTAGCAGGCCGGGGTCACTCAAGCATTTCGCTT,0.19,1.7,-1.3,-0.709,1.87,5.35,0.474,5.98,0.348,3.53
TAGCCTAGGTCAGATCGGGCCAGTGTACGCTATA,0.622,1.31,-1.37,-0.791,-0.0708,1.18,-1.04,1.19,-1.04,3.04
TCTAGTTGGTAACGGAGGTCACACACGACGGGTA,1.63,2.76,0.969,0.885,2.11,3.99,1.46,4.04,1.83,3.27
TCTAGCAGGCCAGAGGCTCACTCAAGAGGTACGG,0.411,-0.442,-1.19,-2.42,-1.71,-0.83,-1.3,-0.758,-1.3,-0.419
CTCGAAAGGTCGGTTGAGGTGAGTACACGGATAA,0.186,0.928,0.39,-0.276,0.988,3.2,0.172,2.11,-0.296,3.15
AATACAGGGTAATCGTAGGCCAGAGTACGCACAG,2.12,2.19,0.939,0.00215,-0.0424,0.0668,0.0801,0.578,0.101,0.525
GCGACTGGGGCATCAGCAGGTTACCATAACTTAA,3.62,3.27,0.296,-0.965,0.771,-0.0761,-0.654,0.57,-0.145,0.697
ACTAGCAGGCCAAGTTTGAGTCACTCAAACAAAG,0.376,0.193,-0.678,0.262,-0.297,-0.433,-0.248,-0.0649,-1.17,0.293
ACAGACAGGTGAGTGAAGATAACTCAGCTGGACG,0.148,0.126,0.243,0.332,-0.119,-0.523,-0.597,-0.226,0.147,0.137
AGAACGAGGGCAATGAGTTGAAAGCACGGGTGGC,3.01,2.76,0.626,-0.78,0.52,1.67,5.02,0.551,-0.34,2.03
TCTAGTAGATCAAAGGTTAAGAAAGCCGAAGCCT,2.37,3.82,0.0215,0.532,1.09,1.86,-0.328,2.97,0.336,1.72
TTACCAAGGTGAGCTGAGGTCGCTGATCCAACTC,1.38,1.87,-1.62,-0.0566,-0.197,3.58,-0.341,1.5,-1.47,1.95
TGAATGAGGATATAAGATCAGGGAACGTTGCAAA,-0.556,0.057,0.56,0.888,0.688,-0.114,0.099,0.0893,0.416,-0.402
CCTACAGGGCCATCAGGTCATTGATATCAACGTT,0.49,1.32,-0.452,-0.51,1.27,1.71,0.581,1.89,0.0859,2.38

Sequence,PBM binding z-score [1],PBM binding z-score [2],PBM binding z-score [3],PBM binding z-score [4],PBM binding z-score [5],PBM binding z-score [6],PBM binding z-score [7],PBM binding z-score [8],PBM binding z-score [9],PBM binding z-score [10]
GCAGACAGGTGAAACGCAGGTAACTCACGGTGGC,1.05,0.811,0.104,-0.094,-0.18,-0.51,-0.98,0.0228,-0.454,0.558
CCTACTGGGCCAAAGGTAATTGATTCCAATGCTC,5.36,4.68,0.0261,0.0447,0.234,-0.286,-0.264,-0.0121,-0.474,0.179
ATCGAAAGGTCGAAGGTGAGTATCCCCACCCGAA,0.0448,2.14,0.338,0.675,1.12,2.87,-0.31,3.89,0.365,3.68
GCTAGCAGTCCATTTGGGTCACTCAATGACGGGC,0.379,1.16,-1.16,-1.53,0.032,0.67,0.689,0.82,-0.831,0.88
TCTAGTTGGTCACAGAGGTCACACACGACGGGTA,2.85,4.35,1.86,0.876,6.9,5.58,2.89,6.16,4.36,4.28
TCACCAAGGTGAAGGTCGTTGATCCCTCTGTAGA,2.46,2.65,0.477,0.105,-0.15,1.61,0.00737,1.94,-1.46,2.27
CCTCGGAGGACAACAGGAGGTCAGAGCCGCCAGA,-0.218,0.369,-1.41,-1.45,1.21,1.72,0.183,1.99,-0.021,2.92
ATATGTGGGTTACATCCGGGTCATTCAGGCTATG,6.84,6.81,2.1,2.31,2.37,3.72,2.92,3.51,1.06,2.01
CCTACTGGGCCATCAGGTCATTGTTATCAACGTT,4.42,5.23,1.61,0.711,1.35,1.63,0.409,2.03,0.317,2.07
ATCTCTAGGTAACCAAGTTCAGTGAGTGCCGAAC,3.88,2.77,0.349,0.828,0.761,2.12,3.09,0.548,0.845,1.21
CCTATTAGCTGACCATAAGGGCAACCGAAGCTCG,0.163,0.429,-0.689,0.266,1.42,0.183,0.353,0.375,0.765,1.18
AATACAGGGTCATCGTAGGCCATAGTACGCACAG,3,4.39,3,2.05,3.8,5.45,0.773,5.17,0.832,4.27
AATACAGGGTCATCGTAGCCCAGAGTACGCACAG,3.35,5.25,2.19,2.43,2.47,4.07,0.552,4.59,0.855,4.29
ATCGAAAGGTCGACGAGGCGAGTATACACCGTTT,0.214,1.62,0.933,1.13,1.44,2.47,0.0107,3.26,0.0419,3.84
GCTGCTAGGTCAACTGATAGTCAGCTAAAGCTCG,4.86,4.12,0.166,-1.36,0.644,1.05,-0.294,2.13,-0.287,4.09
ATATGTAGGTGATCGGGTCATTCAGTTTGCGCAT,7.23,7.11,1.94,2.7,1.86,3.27,6.72,2.77,0.81,2.01
ACTAGCAGGCCAAGTTCGGGTCACTCAAACAAAG,0.756,1.07,-0.452,-1,1.34,2.55,0.53,3.19,-0.287,2.33
CGTCCAAGGTCAAGTTCAGTGAAAGAGACTCGAA,2.98,3.88,1.06,-0.344,3.64,5.19,3.9,5.39,2.56,5.66
ATCTCTTGGTAAAGTTCAGTGAAAGATCGATAGA,0.216,0.63,1.4,1.94,1.76,2.41,2.31,1.63,1.65,2.82
